About 2,000 (36%) of roughly 5,500 compounds were called active. Another 18% or so got no clear call; they are omitted. The list shows a part of the results. A number with no mark means an inactive call. Rule as the data show it: active = normalized growth mostly below about 0.91 (no sharp cut-off); inconclusive = no clear call, values can overlap the other calls; inactive = mostly above about 0.92.
Experiment: chemical genetic growth profiling, strain panel (AID 1159580);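 also: tested at 20 µM; growth read once vehicle control cultures reached saturation at 30 °C; 1 = growth at the plate median or of vehicle wells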
Details: growth OD

Question: With `CCCCOc1ccc(C(=O)CCN2CCCCC2)cc1` as the compound, how does the normalized growth (S. cerevisiae deletion strains, locus YJR066W, strain TOR1, stronger effect = lower value) read?
Answer: 0.67 (active)

Question: What about the normalized growth (S. cerevisiae deletion strains, locus YJR075W, strain HOC1, stronger effect = lower value) of the same compound?
Answer: 0.66 (active)

Question: What about the normalized growth (S. cerevisiae deletion strains, locus YKL009W, strain mrt4, stronger effect = lower value) of the same compound?
Answer: 0.902

Question: And the normalized growth (S. cerevisiae deletion strains, locus YKL068W, stronger effect = lower value)?
Answer: 0.994

Question: And the normalized growth (S. cerevisiae deletion strains, locus YKL085W, strain MDH1 (second series), stronger effect = lower value)?
Answer: 0.973

Question: What about the normalized growth (S. cerevisiae deletion strains, locus YKL085W, strain MDH1, stronger effect = lower value) of the same compound?
Answer: 0.973

Question: What about the normalized growth (S. cerevisiae deletion strains, locus YKL160W, strain elf1, stronger effect = lower value) of the same compound?
Answer: 0.918

Question: What about the normalized growth (S. cerevisiae deletion strains, locus YKR001C, strain vps1, stronger effect = lower value) of the same compound?
Answer: 0.559 (active)

Question: And the normalized growth (S. cerevisiae deletion strains, locus YKR026C, strain gcn3, stronger effect = lower value)?
Answer: 0.996

Question: What about the normalized growth (S. cerevisiae deletion strains, locus YKR091W, strain srl3, stronger effect = lower value) of the same compound?
Answer: 0.999

Question: What about the normalized growth (S. cerevisiae deletion strains, locus YLL001W, strain dnm1, stronger effect = lower value) of the same compound?
Answer: 0.428 (active)

Question: And the normalized growth (S. cerevisiae deletion strains, locus YLL026W, stronger effect = lower value)?
Answer: 0.948

Question: What about the normalized growth (S. cerevisiae deletion strains, locus YLL041C, strain sdh2, stronger effect = lower value) of the same compound?
Answer: 0.981

Question: And the normalized growth (S. cerevisiae deletion strains, locus YLR027C, strain aat2, stronger effect = lower value)?
Answer: 0.888 (active)

Question: And the normalized growth (S. cerevisiae deletion strains, locus YLR039C, strain RIC1, stronger effect = lower value)?
Answer: 0.426 (active)

Question: What about the normalized growth (S. cerevisiae deletion strains, locus YLR058C, strain SHM2, stronger effect = lower value) of the same compound?
Answer: 0.85 (active)

Question: And the normalized growth (S. cerevisiae deletion strains, locus YLR102C, strain apc9, stronger effect = lower value)?
Answer: 0.0845 (active)

Question: And the normalized growth (S. cerevisiae deletion strains, locus YLR113W, strain HOG1, stronger effect = lower value)?
Answer: 1.03

Question: And the normalized growth (S. cerevisiae deletion strains, locus YLR221C, strain rsa3, stronger effect = lower value)?
Answer: 0.952

Question: And the normalized growth (S. cerevisiae deletion strains, locus YLR258W, strain gsy2, stronger effect = lower value)?
Answer: 0.95

Question: And the normalized growth (S. cerevisiae deletion strains, locus YLR262C, strain YPT6 (second series), stronger effect = lower value)?
Answer: 0.662 (active)

Question: What about the normalized growth (S. cerevisiae deletion strains, locus YLR262C, strain YPT6, stronger effect = lower value) of the same compound?
Answer: 0.523 (active)

Question: And the normalized growth (S. cerevisiae deletion strains, locus YLR268W, strain sec22, stronger effect = lower value)?
Answer: 0.244 (active)

Question: What about the normalized growth (S. cerevisiae deletion strains, locus YLR320W, strain mms22, stronger effect = lower value) of the same compound?
Answer: 0.565 (active)

Question: And the normalized growth (S. cerevisiae deletion strains, locus YLR330W, strain CHS5, stronger effect = lower value)?
Answer: 0.0853 (active)

Question: What about the normalized growth (S. cerevisiae deletion strains, locus YLR342W, strain FKS1 (second series), stronger effect = lower value) of the same compound?
Answer: 0.432 (active)

Question: What about the normalized growth (S. cerevisiae deletion strains, locus YLR342W, strain FKS1, stronger effect = lower value) of the same compound?
Answer: 0.985

Question: What about the normalized growth (S. cerevisiae deletion strains, locus YLR357W, strain rsc2, stronger effect = lower value) of the same compound?
Answer: 1.03

Question: And the normalized growth (S. cerevisiae deletion strains, locus YLR370C, strain arc18, stronger effect = lower value)?
Answer: 0.85 (active)

Question: And the normalized growth (S. cerevisiae deletion strains, locus YLR371W, strain rom2, stronger effect = lower value)?
Answer: 0.0987 (active)

Question: And the normalized growth (S. cerevisiae deletion strains, locus YLR384C, strain iki3, stronger effect = lower value)?
Answer: 0.976

Question: What about the normalized growth (S. cerevisiae deletion strains, locus YLR418C, strain cdc73, stronger effect = lower value) of the same compound?
Answer: 0.267 (active)

Question: What about the normalized growth (S. cerevisiae deletion strains, locus YML016C, strain PPZ1, stronger effect = lower value) of the same compound?
Answer: 0.17 (active)

Question: And the normalized growth (S. cerevisiae deletion strains, locus YML032C, strain rad52, stronger effect = lower value)?
Answer: 0.748 (active)

Question: What about the normalized growth (S. cerevisiae deletion strains, locus YML120C, strain ndi1, stronger effect = lower value) of the same compound?
Answer: 0.973

Question: What about the normalized growth (S. cerevisiae deletion strains, locus YML124C, strain tub3, stronger effect = lower value) of the same compound?
Answer: 0.552 (active)

Question: And the normalized growth (S. cerevisiae deletion strains, locus YMR058W, strain fet3, stronger effect = lower value)?
Answer: 0.731 (active)

Question: What about the normalized growth (S. cerevisiae deletion strains, locus YMR078C, strain ctf18, stronger effect = lower value) of the same compound?
Answer: 0.138 (active)

Question: And the normalized growth (S. cerevisiae deletion strains, locus YMR125W, strain sto1, stronger effect = lower value)?
Answer: 0.927

Question: And the normalized growth (S. cerevisiae deletion strains, locus YMR129W, stronger effect = lower value)?
Answer: 0.99

Question: What about the normalized growth (S. cerevisiae deletion strains, locus YMR205C, strain PFK2, stronger effect = lower value) of the same compound?
Answer: 0.875 (active)

Question: And the normalized growth (S. cerevisiae deletion strains, locus YMR223W, strain ubp8, stronger effect = lower value)?
Answer: 0.16 (active)

Question: What about the normalized growth (S. cerevisiae deletion strains, locus YMR231W, strain pep5, stronger effect = lower value) of the same compound?
Answer: 0.972

Question: What about the normalized growth (S. cerevisiae deletion strains, locus YMR263W, strain SAP30, stronger effect = lower value) of the same compound?
Answer: 0.916

Question: What about the normalized growth (S. cerevisiae deletion strains, locus YMR307W, strain GAS1, stronger effect = lower value) of the same compound?
Answer: 0.727

Question: And the normalized growth (S. cerevisiae deletion strains, locus YNL067W, strain RPL9B, stronger effect = lower value)?
Answer: 0.589 (active)

Question: What about the normalized growth (S. cerevisiae deletion strains, locus YNL071W, strain lat1, stronger effect = lower value) of the same compound?
Answer: 0.567 (active)

Question: What about the normalized growth (S. cerevisiae deletion strains, locus YNL153C, strain GIM3, stronger effect = lower value) of the same compound?
Answer: 0.839 (active)

Question: What about the normalized growth (S. cerevisiae deletion strains, locus YNL183C, strain NPR1, stronger effect = lower value) of the same compound?
Answer: 0.435 (active)

Question: And the normalized growth (S. cerevisiae deletion strains, locus YNL209W, strain ssb2, stronger effect = lower value)?
Answer: 0.981

Question: What about the normalized growth (S. cerevisiae deletion strains, locus YNL233W, strain BNI4, stronger effect = lower value) of the same compound?
Answer: 0.167 (active)

Question: What about the normalized growth (S. cerevisiae deletion strains, locus YNL248C, strain rpa49, stronger effect = lower value) of the same compound?
Answer: 0.645 (active)

Question: And the normalized growth (S. cerevisiae deletion strains, locus YNL250W, strain rad50, stronger effect = lower value)?
Answer: 0.986

Question: What about the normalized growth (S. cerevisiae deletion strains, locus YNL271C, strain bni1, stronger effect = lower value) of the same compound?
Answer: 0.94

Question: And the normalized growth (S. cerevisiae deletion strains, locus YNL298W, strain CLA4, stronger effect = lower value)?
Answer: 0.96

Question: And the normalized growth (S. cerevisiae deletion strains, locus YNL307C, strain MCK1, stronger effect = lower value)?
Answer: 0.0713 (active)

Question: What about the normalized growth (S. cerevisiae deletion strains, locus YNL322C, strain KRE1 (second series), stronger effect = lower value) of the same compound?
Answer: 1.03

Question: What about the normalized growth (S. cerevisiae deletion strains, locus YNR049C, strain mso1, stronger effect = lower value) of the same compound?
Answer: 0.693 (active)

Question: And the normalized growth (S. cerevisiae deletion strains, locus YNR052C, strain pop2, stronger effect = lower value)?
Answer: 0.864 (active)

Question: And the normalized growth (S. cerevisiae deletion strains, locus YOL006C, strain TOP1, stronger effect = lower value)?
Answer: 0.248 (active)

Question: And the normalized growth (S. cerevisiae deletion strains, locus YOL012C, strain htz1)?
Answer: 0.354

Question: And the normalized growth (S. cerevisiae deletion strains, locus YOL147C, strain pex11, stronger effect = lower value)?
Answer: 0.965

Question: What about the normalized growth (S. cerevisiae deletion strains, locus YOR001W, strain rrp6, stronger effect = lower value) of the same compound?
Answer: 0.833 (active)

Question: And the normalized growth (S. cerevisiae deletion strains, locus YOR061W, strain CKA2, stronger effect = lower value)?
Answer: 0.691 (active)

Question: And the normalized growth (S. cerevisiae deletion strains, locus YOR069W, strain VPS5, stronger effect = lower value)?
Answer: 0.558 (active)

Question: And the normalized growth (S. cerevisiae deletion strains, locus YOR070C, strain gyp1, stronger effect = lower value)?
Answer: 0.938

Question: What about the normalized growth (S. cerevisiae deletion strains, locus YOR080W, strain dia2, stronger effect = lower value) of the same compound?
Answer: 0.975

Question: What about the normalized growth (S. cerevisiae deletion strains, locus YOR083W, strain WHI5, stronger effect = lower value) of the same compound?
Answer: 0.952

Question: And the normalized growth (S. cerevisiae deletion strains, locus YOR106W, strain vam3, stronger effect = lower value)?
Answer: 0.97

Question: What about the normalized growth (S. cerevisiae deletion strains, locus YOR136W, strain idh2, stronger effect = lower value) of the same compound?
Answer: 0.0967 (active)

Question: And the normalized growth (S. cerevisiae deletion strains, locus YOR144C, strain elg1, stronger effect = lower value)?
Answer: 0.994

Question: What about the normalized growth (S. cerevisiae deletion strains, locus YOR184W, strain ser1, stronger effect = lower value) of the same compound?
Answer: 0.161 (active)

Question: What about the normalized growth (S. cerevisiae deletion strains, locus YOR231W, strain MKK1, stronger effect = lower value) of the same compound?
Answer: 1.03

Question: What about the normalized growth (S. cerevisiae deletion strains, locus YOR265W, strain rbl2, stronger effect = lower value) of the same compound?
Answer: 0.968

Question: And the normalized growth (S. cerevisiae deletion strains, locus YOR270C, strain vph1, stronger effect = lower value)?
Answer: 0.275 (active)

Question: What about the normalized growth (S. cerevisiae deletion strains, locus YOR290C, strain snf2, stronger effect = lower value) of the same compound?
Answer: 0.882

Question: What about the normalized growth (S. cerevisiae deletion strains, locus YOR316C, strain cot1, stronger effect = lower value) of the same compound?
Answer: 0.0893 (active)

Question: And the normalized growth (S. cerevisiae deletion strains, locus YPL051W, strain arl3, stronger effect = lower value)?
Answer: 0.894 (active)

Question: And the normalized growth (S. cerevisiae deletion strains, locus YPL055C, strain LGE1, stronger effect = lower value)?
Answer: 0.683 (active)

Question: What about the normalized growth (S. cerevisiae deletion strains, locus YPL078C, strain atp4, stronger effect = lower value) of the same compound?
Answer: 0.507 (active)

Question: What about the normalized growth (S. cerevisiae deletion strains, locus YPL106C, strain sse1, stronger effect = lower value) of the same compound?
Answer: 1.1

Question: And the normalized growth (S. cerevisiae deletion strains, locus YPL240C, strain hsp82, stronger effect = lower value)?
Answer: 1

Question: And the normalized growth (S. cerevisiae deletion strains, locus YPL241C, strain CIN2, stronger effect = lower value)?
Answer: 0.882 (active)

Question: What about the normalized growth (S. cerevisiae deletion strains, locus YPL256C, strain CLN2, stronger effect = lower value) of the same compound?
Answer: 1.01

Question: And the normalized growth (S. cerevisiae deletion strains, locus YPR119W, strain clb2, stronger effect = lower value)?
Answer: 0.0832 (active)

Question: And the normalized growth (S. cerevisiae deletion strains, locus YPR141C, strain kar3, stronger effect = lower value)?
Answer: 0.981

Question: And the normalized growth (S. cerevisiae deletion strains, locus YPR163C, strain tif3, stronger effect = lower value)?
Answer: 0.23 (active)

Question: What about the normalized growth (S. cerevisiae deletion strains, locus YPR167C, strain met16, stronger effect = lower value) of the same compound?
Answer: 0.206 (active)

Question: What about the normalized growth (S. cerevisiae deletion strains, strain wtn01, stronger effect = lower value) of the same compound?
Answer: 0.372 (active)

Question: And the normalized growth (S. cerevisiae strains, strain wild type, stronger effect = lower value)?
Answer: 0.647 (active)

From PubChem BioAssay AID1159580 (chemical genetic matrix, 2015)
